# Values joined by “and” are separate entries in the source; they are usually repeats but may differ in a detail not shown here. Equal entries are not always repeated. Results filed as inconclusive are left out. Where a call stands in place of a potency, no number is given. Active and inactive are the calls of the source. Unless noted, calls follow the shape of the full dose curve.
# Experiments:
# [1] = qHTS for Inhibitors of the Functional Ribonucleoprotein Complex (vRNP) of Lassa (LASV) Arenavirus: LASV Primary Screen - GLuc reporter signal (AID 1347082; calls by dose curve; tested in HEK293 reporter line; also: nearly all actives have a fitted effect of over 60% in size)
# [2] = qHTS for Inhibitors of the Functional Ribonucleoprotein Complex (vRNP) of Lassa (LASV) Arenavirus: Viability assay - alamar blue signal for LASV Primary Screen (AID 1347083; calls by dose curve; tested in HEK293 reporter line; also: nearly all actives have a fitted effect of over 80% in size)
# [3] = qHTS for Inhibitors of the Functional Ribonucleoprotein Complex (vRNP) of Lymphocytic Choriomeningitis Arenaviruses (LCMV): Viability assay - alamar blue signal for LCMV Primary Screen (AID 1347085; calls by dose curve; tested in HEK293 reporter line; also: nearly all actives have a fitted effect of over 80% in size)
# [4] = molecular target: Nucleoprotein (Lymphocytic choriomeningitis virus (strain Armstrong)) (UniProt P09992); test: qHTS for Inhibitors of the Functional Ribonucleoprotein Complex (vRNP) of Lymphocytic Choriomeningitis Arenaviruses (LCMV): LCMV Primary Screen - GLuc reporter signal (AID 1347086); also: nearly all actives have a fitted effect of over 70% in size
# [5] = tested on: Zika virus NS2B-NS3 protease; test: Primary screen GU AMC qHTS for Zika virus inhibitors (AID 1347154; active = well fitted curve in the direction sought with a large enough effect; an effect the other way counts as inactive or inconclusive; also: nearly all actives have a fitted effect of over 70% in size)
# Procedure, shortened: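 Fluorogenic AMC-substrate cleavage by noncovalent NS2B-NS3 protease complex (25 nM, pH 8.0 Tris buffer with Tween 20) followed for 15 minutes at room temperature (~20% conversion). Percent inhibition from ex340/em450 signal change, fitted by 4-parameter Hill equation.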
# [6] = Primary qHTS for small molecule stabilizers of the endoplasmic reticulum resident proteome: Secreted ER Calcium Modulated Protein (SERCaMP) assay (AID 1508630; active = well fitted curve in the direction sought with a large enough effect; an effect the other way counts as inactive or inconclusive)
# Procedure, shortened: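 GLuc-SERCaMP-expressing SH-SY5Y cells, pretreated 16 h with compound, are challenged with thapsigargin to empty ER calcium stores; after 4 h, coelenterazine is added directly to the medium and luminescence is imaged.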
# [7] = molecular target: Alpha-galactosidase (Coffea arabica) (UniProt Q42656); test: Counterscreen for Glucocerebrosidase Inhibitors: qHTS Assay for Coffee Bean alpha-Galactosidase at pH 4.5 (AID 957; active = well fitted curve in the direction sought with a large enough effect; an effect the other way counts as inactive or inconclusive)
# Procedure, shortened: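 Coffee bean alpha-galactosidase 2 nM, substrate 4-MU-alpha-Gal 80 uM, pH 4.5 citrate/Tween-20, 20 min RT. Cpd titration 0.7 nM–77 uM. Stop pH 10, fluorescence 365/440 nm; Hill-equation AC50.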
# [8] = molecular target: Alpha-galactosidase (Coffea arabica) (UniProt Q42656); test: Counterscreen for Glucocerebrosidase Inhibitors: qHTS Assay for Coffee Bean alpha-Galactosidase at pH 5.9 (AID 998; active = well fitted curve in the direction sought with a large enough effect; an effect the other way counts as inactive or inconclusive)
# Procedure, shortened: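 Compounds were titrated from 0.7 nM to 77 uM against green coffee bean alpha-galactosidase (2 nM) using 80 uM fluorogenic 4-methylumbelliferyl substrate. After 20 min at room temperature, reactions were stopped at pH 10 and read by fluorescence.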
# [9] = Validation screen for inhibitors of Lassa infection (AID 463096)
# [10] = Inducers of the Endoplasmic Reticulum Stress Response (ERSR) in human glioma: Validation (AID 504836; active = well fitted curve in the direction sought with a large enough effect; an effect the other way counts as inactive or inconclusive)
# Procedure, shortened: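 ERSR induction read as luciferase luminescence (Bright-Glo, 10 min at room temperature) in stably transfected human U87-MG glioma cells exposed to compounds for 16 h, using GRP78 as sensor.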
# [11] = qHTS for inhibitors of Rabies Virus screened against the NCATS CANVASS Library (AID 1347402)
# [12] = Cytotoxicity counterscreen for inhibitors of SARS-CoV-2 cell entry (AID 1645845); also: nearly all actives have a fitted effect of over 50% in size
# Procedure, shortened: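 48 h compound treatment (after 1 h preincubation), HEK293-ACE2 cells, 37 C/5% CO2; ATP luminescence endpoint; normalized to cell wells and media blanks.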
# [13] = Primary qHTS to identify inhibitors of SARS-CoV-2 cell entry (AID 1645846); details: activity change, negative = inhibition: at 57.1 µM (top of the series) unless noted; also: nearly all actives have a fitted effect of over 45% in size
# Procedure, shortened: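 Entry measured by luciferase signal 48 h after adding SARS-CoV-2-S pseudotyped MLV particles to HEK293-ACE2 cells preincubated 1 h with compounds. Normalisation: bald particles and spike particles.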
# [14] = Primary qHTS for inhibitors of SARS-S pseudo-typed particle cell entry (AID 1479145); also: nearly all actives have a fitted effect of over 45% in size
# [15] = Primary qHTS for Huh7 cytotoxicity: counterscreen for inhibitors of MERS-S pseudotyped particle cell entry (AID 1479147); details: outcome: dose series up to 57.1 µM unless noted
# [16] = Primary qHTS for inhibitors of MERS-S pseudo-typed particle cell entry (AID 1479149); also: nearly all actives have a fitted effect of over 60% in size
# [17] = Primary qHTS for Vero E6 cytotoxicity: counterscreen for inhibitors of SARS-S pseudo-typed particle cell entry (AID 1479150); details: outcome: dose series up to 57.1 µM unless noted
# [18] = qHTS profiling of the MIPE4 collection as inhibitors of Plasmodium falciparum (3D7) proliferation (AID 743344; call rule not given here); details: P. falciparum 3D7 in erythrocytes, SYBR Green DNA fluorescence, 72 h; at 28.5 µM (top of the series) unless noted
# Procedure, shortened: (§1)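 Erythrocytes infected with P. falciparum (0.3% parasitemia, 2.5% hematocrit) incubated with compounds 72 h at 37 C, 5% CO2. Lysis with saponin/Triton buffer containing SYBR Green I, overnight at room temperature in the dark; DNA fluorescence (485/535 nm) normalised to 0.29 uM artemisinin and DMSO.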
# [19] = qHTS profiling of the MIPE4 collection as inhibitors of Plasmodium falciparum (DD2) proliferation (AID 743345; call rule not given here); details: P. falciparum Dd2 in erythrocytes, SYBR Green DNA, 72 h; at 28.5 µM (top of the series) unless noted
# Procedure, shortened: as §1
# [20] = qHTS profiling of the MIPE4 collection as inhibitors of Plasmodium falciparum (DD2) proliferation (Rep 2) (AID 743346; call rule not given here); details: P. falciparum Dd2 in erythrocytes, SYBR Green DNA, 72 h; at 28.5 µM (top of the series) unless noted
# Procedure, shortened: as §1
# [21] = qHTS profiling of the MIPE4 collection as inhibitors of Plasmodium falciparum (HB3) proliferation (AID 743347; call rule not given here); details: P. falciparum HB3 in erythrocytes, SYBR Green DNA, 72 h; at 28.5 µM (top of the series) unless noted
# Procedure, shortened: as §1
# [22] = molecular target: Cytochrome P450 3A4 (Homo sapiens) (UniProt P08684); test: qHTS Assay for Activators of Cytochrome P450 3A4 (AID 885; active = well fitted curve in the direction sought with a large enough effect; an effect the other way counts as inactive or inconclusive; also: nearly all actives have a fitted effect of over 65% in size)
# Procedure, shortened: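 Quantitative HTS format: compounds preincubated with 20nM human CYP3A4 and Luciferin-PPXE substrate at KM, reaction started by NADPH regeneration, stopped after 60 min, luciferase luminescence read 20 min later.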
# [23] = molecular target: Nuclear receptor subfamily 1 group I member 3 (Homo sapiens) (UniProt Q14994); test: Primary qHTS for antagonist of constitutive androstane receptor (CAR) against the NCATS DSHEA and TCM libraries (AID 1794836; active = well fitted curve in the direction sought with a large enough effect; an effect the other way counts as inactive or inconclusive;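 also: HepG2 cells stably expressing hCAR with CYP2B6 luciferase reporter stimulated by CITCO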)
# Procedure, shortened: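 Antagonist mode: CAR reporter luminescence (ONE-Glo) in HepG2-CYP2B6-hCAR cells stimulated with 48 uM CITCO (final) over 24 h at 37 C, compounds titrated; viability read first by CellTiter-Fluor fluorescence.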
# Sequence of Nucleoprotein (Lymphocytic choriomeningitis virus (strain Armstrong)) (P09992 whole entry, looked up): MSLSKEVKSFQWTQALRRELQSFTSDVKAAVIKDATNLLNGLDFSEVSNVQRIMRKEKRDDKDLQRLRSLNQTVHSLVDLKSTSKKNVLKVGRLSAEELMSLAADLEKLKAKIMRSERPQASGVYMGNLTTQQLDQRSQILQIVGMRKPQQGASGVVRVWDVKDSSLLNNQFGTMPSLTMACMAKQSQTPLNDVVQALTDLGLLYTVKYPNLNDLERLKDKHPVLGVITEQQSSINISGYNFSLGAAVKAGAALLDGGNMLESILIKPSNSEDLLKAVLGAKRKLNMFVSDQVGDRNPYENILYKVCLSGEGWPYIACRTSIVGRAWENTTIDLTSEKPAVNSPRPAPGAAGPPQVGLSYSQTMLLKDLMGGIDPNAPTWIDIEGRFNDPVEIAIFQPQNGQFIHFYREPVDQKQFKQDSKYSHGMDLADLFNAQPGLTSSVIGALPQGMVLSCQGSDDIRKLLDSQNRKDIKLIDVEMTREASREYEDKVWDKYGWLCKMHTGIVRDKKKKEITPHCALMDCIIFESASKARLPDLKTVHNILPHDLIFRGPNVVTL
# Sequence of Alpha-galactosidase (Coffea arabica) (Q42656 whole entry, looked up): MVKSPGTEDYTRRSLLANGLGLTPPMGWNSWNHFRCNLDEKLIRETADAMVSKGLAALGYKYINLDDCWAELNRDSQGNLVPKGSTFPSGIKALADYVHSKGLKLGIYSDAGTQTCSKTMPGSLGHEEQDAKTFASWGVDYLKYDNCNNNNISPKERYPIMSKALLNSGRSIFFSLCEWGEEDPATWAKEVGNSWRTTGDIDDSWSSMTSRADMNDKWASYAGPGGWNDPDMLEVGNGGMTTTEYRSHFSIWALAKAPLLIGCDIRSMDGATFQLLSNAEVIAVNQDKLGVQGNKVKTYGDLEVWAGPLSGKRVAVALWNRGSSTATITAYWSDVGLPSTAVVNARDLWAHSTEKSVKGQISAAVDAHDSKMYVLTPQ
# Sequence of Cytochrome P450 3A4 (Homo sapiens) (P08684 whole entry, looked up): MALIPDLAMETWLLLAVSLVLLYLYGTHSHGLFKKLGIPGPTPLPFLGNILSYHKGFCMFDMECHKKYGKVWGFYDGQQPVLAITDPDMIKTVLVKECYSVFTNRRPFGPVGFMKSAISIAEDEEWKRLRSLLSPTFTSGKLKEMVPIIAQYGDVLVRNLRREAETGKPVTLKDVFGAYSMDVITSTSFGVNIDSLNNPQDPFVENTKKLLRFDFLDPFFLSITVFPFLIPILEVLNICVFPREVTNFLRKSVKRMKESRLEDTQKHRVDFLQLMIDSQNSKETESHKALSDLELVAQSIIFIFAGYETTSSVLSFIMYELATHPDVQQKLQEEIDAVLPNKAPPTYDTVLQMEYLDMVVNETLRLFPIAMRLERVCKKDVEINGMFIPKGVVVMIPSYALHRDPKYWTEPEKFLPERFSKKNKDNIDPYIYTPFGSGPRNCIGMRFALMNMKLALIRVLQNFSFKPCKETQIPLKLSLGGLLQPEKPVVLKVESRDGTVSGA
# Sequence of Nuclear receptor subfamily 1 group I member 3 (Homo sapiens) (Q14994 whole entry, looked up): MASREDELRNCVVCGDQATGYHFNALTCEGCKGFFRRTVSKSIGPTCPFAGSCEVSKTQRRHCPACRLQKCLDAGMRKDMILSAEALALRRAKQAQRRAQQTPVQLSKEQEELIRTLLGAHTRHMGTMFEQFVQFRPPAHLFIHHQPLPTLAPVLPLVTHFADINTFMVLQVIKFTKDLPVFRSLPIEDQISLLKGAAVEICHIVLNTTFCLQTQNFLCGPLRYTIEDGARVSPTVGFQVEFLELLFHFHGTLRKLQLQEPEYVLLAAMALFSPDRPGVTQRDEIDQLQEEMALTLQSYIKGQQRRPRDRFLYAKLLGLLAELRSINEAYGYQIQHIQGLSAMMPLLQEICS
smiles,measurement,setting,value
COc1c2ccoc2nc2c(OC)c(OCC(OC(C)=O)C(C)(C)O)ccc12 (stereo not given),Potency,[1],inactive
same,Potency,[2],inactive
same,Potency,[3],inactive
same,Potency,[4],inactive
Cn1cccc1-c1cccnc1,Potency,[1],inactive
same,Potency,[2],inactive
same,Potency,[3],inactive
same,Potency,[4],inactive
same,Potency,[5],inactive
same,Potency,[6],inactive
CC(=O)NCCc1c[nH]c2ccc(O)cc12,outcome,[7],inactive
same,outcome,[8],inactive
same,Potency,[9],inactive
same,outcome,[10],inactive
same,Potency,[1],inactive
same,Potency,[2],inactive
same,Potency,[3],inactive
same,Potency,[4],inactive
same,outcome,[11],inactive
C[C@@H]1OC(=O)[C@H]2C[C@H]3CCCC[C@@H]3[C@@H](/C=C/[C@H]3CCC[C@H](C)N3C)[C@@H]12,Potency,[1],inactive
same,Potency,[2],inactive
same,Potency,[3],inactive
same,Potency,[4],inactive
same,Potency,[5],inactive
C[N+]1([O-])CCC[C@@H]1c1cccnc1 (stereo not given in full),Potency,[1],inactive
same,Potency,[2],inactive
same,Potency,[3],inactive
same,Potency,[4],inactive
same,Potency,[5],inactive
same,Potency,[6],inactive
CC(=O)C1CCC2C3CCC4=CC(=O)C=CC4(C)C3CCC12C (stereo not given),Potency,[1],inactive
same,Potency,[2],inactive
same,Potency,[3],inactive
same,Potency,[4],inactive
O=C(O)C(O)Cc1ccc(O)c(O)c1 (stereo not given),Potency,[1],inactive
same,Potency,[2],inactive
same,Potency,[3],inactive
same,Potency,[4],inactive
same,outcome,[11],inactive
same,Potency,[12],inactive
same,"activity change, negative = inhibition",[13],-13% [at 114 µM]
CCN1C[C@]2(COC(=O)c3ccccc3N3C(=O)CC(C)C3=O)CC[C@H](OC)[C@@]34C5C[C@@H]6[C@@H](OC)C[C@@](O)(C5[C@H]6OC)[C@](O)([C@@H](OC)C23)[C@@H]14 (stereo not given in full),Potency,[1],inactive
same,Potency,[2],inactive
same,Potency,[3],inactive
same,Potency,[4],inactive
same,Potency,[5],inactive
same,Potency,[6],inactive
COc1ccc(CCN)cc1,Potency,[1],inactive
same,Potency,[2],inactive
same,Potency,[3],inactive
same,Potency,[4],inactive
same,Potency,[5],inactive
same,Potency,[6],inactive
COc1ccc(-c2cc(=O)c3c(O)cc(OC4OC(COC5OC(C)C(O)C(O)C5O)C(O)C(O)C4O)cc3o2)cc1O (stereo not given),Potency,[1],inactive
same,Potency,[2],inactive
same,Potency,[3],inactive
same,Potency,[4],inactive
c1cncc(C2CCCN2)c1 (stereo not given),Potency,[1],inactive
same,Potency,[2],inactive
same,Potency,[3],inactive
same,Potency,[4],inactive
same,Potency,[5],inactive
same,Potency,[6],inactive
Nc1cc(Cl)c(NC2=NCCN2)c(Cl)c1,outcome,[7],inactive
same,outcome,[8],inactive
same,Potency,[9],inactive
same,outcome,[10],inactive
same,Potency,[1],inactive
same,Potency,[2],inactive
same,Potency,[3],inactive
same,Potency,[4],inactive
same,Potency,[14],inactive
same,outcome,[15],inactive
same,Potency,[16],inactive
same,outcome,[17],inactive
same,Potency,[12],inactive
same,"activity change, negative = inhibition",[13],-17%
NCCCC(=O)O,outcome,[7],inactive
same,outcome,[8],inactive
same,outcome,[10],inactive
same,Potency,[1],inactive
same,Potency,[2],inactive
same,Potency,[3],inactive
same,Potency,[4],inactive
same,Potency,[14],inactive
CCCCCCCCCCCCCCCC(=O)OC[C@@H](NC(=O)C(Cl)Cl)[C@H](O)c1ccc([N+](=O)[O-])cc1,Potency,[1],inactive
same,Potency,[2],inactive
same,Potency,[3],inactive
same,Potency,[4],inactive
same,Potency,[14],inactive
same,outcome,[15],inactive
same,Potency,[16],inactive
same,outcome,[17],inactive
same,Potency,[12],inactive
same,Potency,[13],inactive
Cc1cn([C@@H]2C[C@@H](O)[C@H](CO)O2)c(=O)[nH]c1=O,"parasite growth, % of DMSO control",[18],93.3%
same,"parasite growth remaining, % of DMSO control (lower = more inhibition)",[19],92.6%
same,"parasite growth, % of control (lower = inhibition)",[20],94.9%
same,"growth, % of control",[21],59.6%
same,Potency,[1],inactive
same,Potency,[2],inactive
same,Potency,[3],inactive
same,Potency,[4],inactive
same,Potency,[14],inactive
same,outcome,[15],inactive
same,Potency,[16],inactive
same,outcome,[17],inactive
same,Potency,[12],inactive
same,"activity change, negative = inhibition",[13],-18% and -32.2%
NC(=O)c1cc[n+](CC2=C(C(=O)O)N3C(=O)[C@@H](NC(=O)[C@@H](c4ccccc4)S(=O)(=O)[O-])[C@H]3SC2)cc1,Potency,[9],inactive
same,outcome,[10],inactive
same,Potency,[1],inactive
same,Potency,[2],inactive
same,Potency,[3],inactive
same,Potency,[4],inactive
same,Potency,[14],inactive
same,outcome,[15],inactive
same,Potency,[16],inactive
same,outcome,[17],inactive
same,Potency,[12],inactive
same,"activity change, negative = inhibition",[13],2.35%
N[C@H](CO)C(=O)O,Potency,[9],inactive
same,outcome,[10],inactive
same,Potency,[1],inactive
same,Potency,[2],inactive
same,Potency,[3],inactive
same,Potency,[4],inactive
same,Potency,[14],inactive
same,outcome,[15],inactive
same,Potency,[16],inactive
same,outcome,[17],inactive
same,Potency,[12],inactive
CCC(NC(C)C)C(O)c1ccc(O)c(O)c1 (stereo not given),Potency,[9],inactive
same,outcome,[10],inactive
same,Potency,[1],inactive
same,Potency,[2],inactive
same,Potency,[3],inactive
same,Potency,[4],inactive
same,Potency,[14],inactive
same,outcome,[15],inactive
same,Potency,[16],inactive
same,outcome,[17],inactive
same,Potency,[12],inactive
same,"activity change, negative = inhibition",[13],-5.57%
C[N+](C)(C)CCO,Potency,[22],inactive
same,outcome,[7],inactive
same,outcome,[8],inactive
same,Potency,[9],inactive
same,outcome,[10],inactive
same,Potency,[1],inactive
same,Potency,[2],inactive
same,Potency,[3],inactive
same,Potency,[4],inactive
same,Potency,[14],inactive
same,outcome,[15],inactive [at 114 µM]
same,Potency,[16],inactive
same,outcome,[17],inactive [at 114 µM]
same,Potency,[12],inactive
same,"activity change, negative = inhibition",[13],-23.8% [at 114 µM]
same,Potency,[23],inactive
